This passage reports morphology score results from the supplement of paper PMC13380429.

The experiment has as its system Vero E6 infected with SARS-CoV-2. In words: morphology score (similarity to uninfected cells); higher = more like uninfected cells. As to conditions: 24 h.
The molecule `COc1ccc(/C=C/CCCCOc2ccc(C(=O)c3cccc(C(=O)O)c3)cc2CCC(=O)O)cc1` (10 µM) registered a morphology score of 0.0773.
With `CCCC(O)C(CC)CO` (stereo not drawn) [2-ethyl-1,3-hexanediol] (0.833333 µM) the figure was -0.095.
For the molecule `Cc1ccc(C(=O)Nc2ccc(CN3CCN(C)CC3)c(C(F)(F)F)c2)cc1C#Cc1cnc2[nH]ncc2c1` (10 µM), the morphology score worked out at 0.453.
With `COc1ccc2cc([C@H](C)C(=O)O)ccc2c1` [naproxen] (10 µM) the figure was -0.0223; with `Cc1cn([C@H]2O[C@@H](CO)[C@H](O)[C@H]2F)c(=O)[nH]c1=O` [clevudine] (10 µM), -0.0291.
In the case of `CON(C)C(=O)N1N=C(c2cc(F)ccc2F)S[C@@]1(CCCN)c1ccccc1` [filanesib] (0.833333 µM) it was -0.306.
As for `CCN(C(=O)c1c(O)c2c(Cl)cccc2n(C)c1=O)c1ccccc1` [laquinimod] (10 µM), the morphology score stood at 0.168.
On to `CC(=O)NCCCOc1ccc(C(=O)N2CCC(N3C(=O)CCc4ccccc43)CC2)cc1` (10 µM), for which the morphology score was 0.184.
In the case of `Cc1ccc(NC(=O)C(C)C)cc1C1CCN(Cc2ccc(Oc3ccc(F)c(F)c3)cc2)CC1` (0.833333 µM) it was 0.375.
In the case of `Nc1nnc(-c2cccc(Cl)c2Cl)c(N)n1` [lamotrigine] (10 µM) it was 0.0194; in that of `COc1cc(NS(C)(=O)=O)ccc1Nc1c2ccccc2nc2ccccc12` [amsacrine] (10 µM), -0.0803; in that of `CC1(C)CCC(C)(C)c2cc(C3(c4ccc(C(=O)O)cc4)OCCO3)ccc21` (10 µM), -0.00895.
With `OC[C@H]1O[C@H](O[C@H]2O[C@H](CO)[C@@H](O)[C@H](O)[C@H]2O)[C@H](O)[C@@H](O)[C@@H]1O` [cabaletta] (10 µM) the figure was -0.0856.
